Most compounds without a hit are left out; they make up all but 12% or so of the library.
BAZ2B block = qHTS Assay for Inhibitors of BAZ2B; Bromodomain adjacent to zinc finger domain protein 2B (Homo sapiens), Q9UIF8; AlphaScreen BAZ2B-H3K14Ac peptide displacement; actives 4.4% (n = 360,000); Potency, µM (titrated, usually from 114 µM), for the others: top-dose activity change, negative = inhibition, hits mostly inhibitors; also: % is scaled to controls: 0 for no effect and ±100 for the full control effect; nearly all actives have a fitted effect of over 60% in size
Target sequence (Q9UIF8 whole entry, looked up, the tested form may be a part): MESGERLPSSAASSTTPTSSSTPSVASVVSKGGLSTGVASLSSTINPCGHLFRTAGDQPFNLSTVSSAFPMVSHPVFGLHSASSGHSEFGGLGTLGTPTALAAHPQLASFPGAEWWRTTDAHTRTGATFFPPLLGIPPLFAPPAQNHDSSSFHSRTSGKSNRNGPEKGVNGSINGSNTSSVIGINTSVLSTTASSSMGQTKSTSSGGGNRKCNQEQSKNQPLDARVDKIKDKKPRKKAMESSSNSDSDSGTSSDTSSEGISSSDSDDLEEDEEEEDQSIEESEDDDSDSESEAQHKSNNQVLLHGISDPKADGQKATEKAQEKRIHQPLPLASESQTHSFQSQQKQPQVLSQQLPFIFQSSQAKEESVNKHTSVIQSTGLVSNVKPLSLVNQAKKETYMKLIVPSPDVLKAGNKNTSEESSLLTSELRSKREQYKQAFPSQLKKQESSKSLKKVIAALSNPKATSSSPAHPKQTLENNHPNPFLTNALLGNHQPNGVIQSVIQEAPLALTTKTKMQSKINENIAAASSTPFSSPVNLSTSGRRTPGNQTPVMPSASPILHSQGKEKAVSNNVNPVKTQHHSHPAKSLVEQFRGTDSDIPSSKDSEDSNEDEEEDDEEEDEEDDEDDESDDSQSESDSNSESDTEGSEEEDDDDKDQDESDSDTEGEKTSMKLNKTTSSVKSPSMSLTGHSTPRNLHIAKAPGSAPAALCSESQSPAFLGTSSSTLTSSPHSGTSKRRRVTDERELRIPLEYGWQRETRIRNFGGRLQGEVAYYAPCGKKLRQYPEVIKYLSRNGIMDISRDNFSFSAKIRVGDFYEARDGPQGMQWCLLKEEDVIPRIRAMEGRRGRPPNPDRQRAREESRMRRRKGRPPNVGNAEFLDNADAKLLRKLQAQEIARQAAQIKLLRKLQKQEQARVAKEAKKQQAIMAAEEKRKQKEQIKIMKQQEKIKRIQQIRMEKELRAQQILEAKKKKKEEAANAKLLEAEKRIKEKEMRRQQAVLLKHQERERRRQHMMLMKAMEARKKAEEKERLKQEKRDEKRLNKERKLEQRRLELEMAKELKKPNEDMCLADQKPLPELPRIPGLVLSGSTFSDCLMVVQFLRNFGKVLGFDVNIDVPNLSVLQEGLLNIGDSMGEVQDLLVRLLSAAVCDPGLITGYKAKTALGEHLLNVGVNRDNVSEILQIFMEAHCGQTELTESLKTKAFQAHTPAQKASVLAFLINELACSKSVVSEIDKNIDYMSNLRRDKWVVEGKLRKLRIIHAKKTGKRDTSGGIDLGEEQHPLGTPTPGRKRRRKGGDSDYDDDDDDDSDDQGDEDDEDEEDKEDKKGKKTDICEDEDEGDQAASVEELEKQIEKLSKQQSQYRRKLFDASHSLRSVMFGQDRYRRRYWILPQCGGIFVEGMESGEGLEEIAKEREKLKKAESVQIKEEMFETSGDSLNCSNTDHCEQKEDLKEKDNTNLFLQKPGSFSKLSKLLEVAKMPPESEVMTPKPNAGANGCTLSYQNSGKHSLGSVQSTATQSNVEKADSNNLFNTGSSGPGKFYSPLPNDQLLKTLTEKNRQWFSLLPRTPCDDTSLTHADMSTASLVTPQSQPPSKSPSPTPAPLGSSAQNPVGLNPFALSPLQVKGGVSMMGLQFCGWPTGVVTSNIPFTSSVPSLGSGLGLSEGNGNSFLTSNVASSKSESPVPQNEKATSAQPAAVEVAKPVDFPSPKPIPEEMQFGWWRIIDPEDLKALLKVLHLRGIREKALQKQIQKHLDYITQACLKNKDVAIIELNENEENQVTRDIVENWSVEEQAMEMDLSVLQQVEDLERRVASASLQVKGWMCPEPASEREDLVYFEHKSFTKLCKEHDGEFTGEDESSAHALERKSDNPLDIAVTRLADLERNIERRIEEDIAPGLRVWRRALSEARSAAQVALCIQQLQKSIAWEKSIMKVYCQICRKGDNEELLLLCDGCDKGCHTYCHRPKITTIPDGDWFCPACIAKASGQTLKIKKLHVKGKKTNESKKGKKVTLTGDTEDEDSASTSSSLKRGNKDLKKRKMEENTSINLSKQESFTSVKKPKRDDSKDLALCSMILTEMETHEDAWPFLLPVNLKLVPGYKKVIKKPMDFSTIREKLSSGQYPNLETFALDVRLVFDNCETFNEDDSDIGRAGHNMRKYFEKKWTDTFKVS
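AlphaScreen displacement of biotin-H3(5-23)K14Ac peptide (50 nM final) from BAZ2B (50 nM final) in PBS pH 7.4, 0.01% Tween-20; complex preformed 30 min RT, then compounds (top 110 uM) 30 min RT, beads 20 min dark.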
Sfp inh = qHTS Assay for Inhibitors of Bacillus subtilis Sfp phosphopantetheinyl transferase (PPTase) | Potency, µM, without a hit: largest response in the series, negative = inhibition, most hits filed as inhibitors | actives 3.5% (n = 310,000) | 4'-phosphopantetheinyl transferase ffp (Bacillus subtilis), Q9F4F7 | Biochemical Sfp PPTase activity, qHTS;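 also: the enzyme is Sfp with the accession as filed and its product quenches rhodamine fluorescence; 0% = enzyme reaction without inhibitor and -100% = no enzyme wells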
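Compounds were incubated with enzyme (final 15 nM) for 15 min at room temperature before substrate addition started the reaction. Fluorescence at 525 nm excitation, 598 nm emission was recorded immediately and after 30 minutes.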
G9a inh = qHTS Assay for Inhibitors of Histone Lysine Methyltransferase G9a; G9a H3K9 monomethylation, AlphaScreen, 2 h; Potency, µM (doses to about 102 µM), for inactives: top-dose activity, negative = inhibition, hits mostly inhibitors; actives 8.8% (n = 350,000); also: % is scaled to controls: 0 for no effect and ±100 for the full control effect; nearly all actives have a fitted effect of over 75% in size
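Enzyme 20 nM + cpd, 15 min RT; add b-H3K9 pep 500 nM / SAM 20 uM; 2 h RT; anti-H3K9me1 Ab 0.5 ug/mL + SA donor / anti-rabbit acceptor beads 20 ug/mL each, 10 min; AlphaScreen read.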
L3MBTL1 inh = qHTS Assay for the Inhibitors of L3MBTL1. Lethal(3)malignant brain tumor-like protein 1 (Homo sapiens), Q9Y468. AlphaScreen L3MBTL1–H3K9me1 peptide binding. Potency, µM (highest dose often 57.1 µM), for the others: top-dose activity, negative = inhibition, most hits filed as inhibitors. actives 0.66% (n = 230,000). AID 485360, 2010; also: % is scaled to controls: 0 for no effect and ±100 for the full control effect; nearly all actives have a fitted effect of over 60% in size
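Read-out is AlphaScreen signal from streptavidin donor and nickel chelate acceptor beads (10 ug/mL final each) bridging L3MBTL1 (50 nM) and biotinylated K9-monomethylated H3(1-15) peptide (75 nM), after 30 min compound exposure at room temperature.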
HP1b binding inh = HTS for Inhibitors of HP1-beta Chromodomain Interactions with Methylated Histone Tails; actives 0.56% (n = 390,000); AID 540317, 2011; AlphaScreen HP1-beta / biotin-H3K9me3 peptide binding; Potency, µM (top dose mostly 114 µM), without a hit: top-dose activity change, negative = inhibition, actives largely listed as inhibitors; also: nearly all actives have a fitted effect of over 70% in size
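HP1-beta protein (50 nM final) preincubated 30 min at room temperature with biotinylated H3(1-18)K9me3 peptide (50 nM) in PBS pH 7.4, 0.01% Tween-20, then compound added for 30 min. AlphaScreen streptavidin donor/nickel chelate acceptor beads (10 ug/mL final), 30 min dark, luminescence read.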
JMJD2A Tudor inh = qHTS Assay for Inhibitors of JMJD2A-Tudor Domain; Potency, µM (highest dose often 114 µM), for inactives: at the top dose activity change, negative = inhibition, actives largely listed as inhibitors; AID 504339, 2011; actives 4.4% (n = 390,000); Lysine-specific demethylase 4A (Homo sapiens), O75164; AlphaScreen JMJD2A-Tudor / H3K4me3 peptide binding; also: % is scaled to controls: 0 for no effect and ±100 for the full control effect; nearly all actives have a fitted effect of over 50% in size
* hit, by the source's call; ? = inconclusive; / = no result shown; [ ] = remark or other dose. Calls follow the shape of the dose curve; as a rule, active = well fitted curve in the direction sought with a large enough effect; inconclusive = small, poorly fitted or top-dose-only effect, or another doubt; inactive = no such curve, though single readings can be large; an effect the other way counts as inactive or inconclusive. Potency is read from the fitted curve at half-maximal effect.

SMILES	BAZ2B block	Sfp inh	G9a inh	L3MBTL1 inh	HP1b binding inh	JMJD2A Tudor inh
COc1cccc(C(=O)CN2CCN(S(=O)(=O)c3cccc([N+](=O)[O-])c3)CC2)c1	2%	-30%	20µM*	6%	28%	-16%
COc1ccccc1N1CCN(C(=O)Cn2c(=O)n3nc(-c4cccc(C)c4)nc3c3ccccc32)CC1	0%	/	-3%[59 µM]	/	-9%	0%
Cc1ccc(-c2nn(-c3ccccc3)cc2CN(Cc2ccccc2)C(=O)c2ccco2)o1	32µM*	18µM*	32µM*	/	-37%	56µM*
COc1ccccc1NC(=O)c1c(-c2ccc(C)cc2)nnc2ccccc12	-28%	/	5%[59 µM]	/	21%	-15%
CC(=O)Nc1nonc1-c1nnc(SCc2ccc(F)cc2)n1C	-2%	/	3%[59 µM]	/	46%	9%
O=c1cc(CN2CCN(S(=O)(=O)c3ccccc3)CC2)nc2ccc(Cl)cn12	3%	/	-6%[0.501 µM]	10%	42%	4%
C=CCN(C(=O)CCc1ccccc1OC)c1nc(-c2ccc(S(C)(=O)=O)cc2)cs1	-24%	-7%	-1%	/	4%	-12%
CCOC(=O)c1cc(C)n(CC2CCC(C(=O)Nc3ccc(OC)cc3)CC2)c1C (centres undefined)	-20%	/	-1%[59 µM]	/	50%	-4%
CC(C)NC(=O)c1sc2ncccc2c1-n1cccc1	7%	/	6%[59 µM]	/	42%[57 µM]	-5%
CCSc1ncc(Cl)c(C(=O)Nc2c(C(=O)Nc3ccccc3)oc3ccccc23)n1	-3%	/	5%[59 µM]	/	35%	2%
Cc1c(Cc2ccccc2)c(=O)oc2cc(OCc3nn[nH]n3)ccc12	7%	79µM*	?	-2%	38%	10%
CCN(CC)S(=O)(=O)c1ccc(Cl)c(C(=O)Nc2ccc(Cl)cc2[N+](=O)[O-])c1	?	13%	8.9µM*	?	?	?
CCC(C)NCCOCCOc1ccc(F)cc1 (centres undefined)	?	-9%	?	/	?	3.2µM*
O=C(CSc1ncn[nH]1)NCc1ccc(Cl)cc1	8%	0%	24%	/	-1%	-14%
CN1CCC(=NNC(=O)C(=O)Nc2ccc(F)cc2)CC1	-17%	6%	?	10%	47%	-3%[11.4 µM]
CCOCCCNC(=O)Cn1ncc2c([nH]c3ccc(C)cc32)c1=O	5%[57.1 µM]	/	-27%[59 µM]	/	22%	0%
O=C(COC(=O)C1CCN(S(=O)(=O)c2c(Cl)cccc2Cl)CC1)NCc1ccco1	-9%	/	50µM*	-3%	1%	-21%
COc1cccc(CNC(=O)C2CCN(S(=O)(=O)c3cn(C)cn3)CC2)c1	-5%	/	14%[59 µM]	/	11%	-5%
CC#CCN1c2ccccc2[C@]23C[C@@H](C(=O)OC)N(S(=O)(=O)c4ccc5c(c4)OCCN5C)C2=NC(C(=O)OC)=C(C(=O)OC)[C@H]13	/	10%	/	/	/	/
Cc1nc(NC(=O)c2ccco2)sc1-c1csc(Nc2ccc(Cl)cc2)n1	?	2%	12%[0.501 µM]	-7%	-8%	?
COc1ccccc1CNC(=O)c1cn(C)c2ccc(S(=O)(=O)N(C)C3CCCCC3)cc2c1=O	/	/	6%[59 µM]	/	12%	-22%
COc1ccc(CCNC(=O)Cn2nnc(-c3cccc(C(F)(F)F)c3)n2)cc1OC	-14%	/	7%[59 µM]	/	21%	-8%
CCOc1ccccc1NC(=O)c1c(NC(=O)c2ccccc2)sc2c1CCCC2	4%	/	-3%[59 µM]	/	61%	12%
O=C(c1sc2cc([N+](=O)[O-])ccc2c1Cl)N1CCCCC1	?	-4%	?	-11%	?	?
O=C(CSc1nnnn1-c1ccc(F)cc1)NC1CCCCC1	5%	8%	-13%[12.7 µM]	-1%	?	79µM*
SMILES	BAZ2B block	Sfp inh	G9a inh	L3MBTL1 inh	HP1b binding inh	JMJD2A Tudor inh
COc1cc2nc(N(CCCN(C)C)C(=O)c3ccc(S(=O)(=O)N4CCc5ccccc5C4)cc3)sc2cc1OC	-37%	/	40µM*	-9%	3%	-16%
O=C(NCc1ccccc1F)C12CC3CC(CC(C3)C1)C2	/	/	/	/	15%	-13%
OC1OC[C@H](O)[C@H](O)[C@H]1O (some centres undefined)	/	15%	/	/	/	/
Cc1nn2c(=O)cc(COC(=O)c3ccccc3NC(=O)c3ccccc3C)nc2s1	-23%	/	14%[59 µM]	/	36%	-16%
COc1cccc(C(=O)N2CCN(Cc3ccc4c(c3)OCO4)CC2)c1OC	79µM*	-26%	?	-2%	-36%	7.9µM*
COc1ccc(/C=C2\CCCC3C2=NN(C(=O)CSc2ncn[nH]2)C3c2ccc(OC)cc2)cc1 (centres undefined)	-38%	-15%	-15%[59 µM]	-2%	17%	-31%
COc1ccc(OC)c(-n2c(-c3ccc(O)cc3O)n[nH]c2=S)c1	-8%	89µM*	/	46%	10%	4µM*
Cc1cc(=O)n2[nH]c(COc3ccccc3)nc2n1	6%	8%	40µM*	11%	32%	2%
COc1ccc(OC)c(NC(=O)c2cnn(-c3ccc(C)cc3)c2C2CCNCC2)c1	?	/	?	/	-3%	79µM*
Cc1ccc(S(=O)(=O)Cc2nc(-c3ccc(C(=O)NCc4ccccc4)cc3)oc2C)cc1	-2%	/	-22%[59 µM]	/	17%	-12%
Cn1c(N/N=C/c2cc3ccccc3nc2Cl)nc2ccccc21	-3%	79µM*	12%[59 µM]	5%	29%	7%
CCOC(=O)CSC1=C(C#N)C(c2sccc2C)C(C(C)=O)=C(C)N1 (centres undefined)	2%[57.1 µM]	?	-1%	-4%	40%	4%
CCOc1ccccc1N=NC1C(=O)N(C(N)=S)N=C1C (centres undefined)	7%	-25%	50µM*	/	-3%	-4%
CC(CNC(=O)c1ccc2nc(CCc3ccccc3)oc2c1)c1ccccc1 (centres undefined)	0%	/	14%[59 µM]	/	14%[57 µM]	-13%
COc1ccc(N2CCN(C(=O)C(=O)c3c[nH]c4ccccc34)CC2)cc1	?	18%	45µM*	/	-9%[57 µM]	?
CCOC(=O)c1sc2ccccc2c1S(=O)(=O)N1CCN(c2cccc(C)c2C)CC1	-17%	/	1%[59 µM]	/	12%	-14%
Cc1ccc(NC(=O)COc2ccc(-c3nn(C)c(=O)c4ccccc34)cc2)c(C)c1	-2%	/	7%[59 µM]	/	32%	-2%
Cc1cc(C(=O)N/N=C\c2cc(C(C)(C)C)c(O)c(C(C)(C)C)c2)n[nH]1	-11%	-6%	40µM*	/	-17%	?
